ChEMBL document CHEMBL3988442, “University of Dundee, Small-Polar-MMV Screening Library” (2021)
For part of these data: Results with a measured potency or affinity are listed apart.

molecular target: T1, Ubiquitin-activating enzyme e1, putative (Leishmania donovani (strain BPK282A1)) (UniProt E9BSI1); assay: Leishmania donovani Ubiquitin Activating Enzyme (LdE1); assay type: functional; set-up: scale not given: direction of the effect not stated beside the values; settings: 30 µM
T1 sequence (whole entry): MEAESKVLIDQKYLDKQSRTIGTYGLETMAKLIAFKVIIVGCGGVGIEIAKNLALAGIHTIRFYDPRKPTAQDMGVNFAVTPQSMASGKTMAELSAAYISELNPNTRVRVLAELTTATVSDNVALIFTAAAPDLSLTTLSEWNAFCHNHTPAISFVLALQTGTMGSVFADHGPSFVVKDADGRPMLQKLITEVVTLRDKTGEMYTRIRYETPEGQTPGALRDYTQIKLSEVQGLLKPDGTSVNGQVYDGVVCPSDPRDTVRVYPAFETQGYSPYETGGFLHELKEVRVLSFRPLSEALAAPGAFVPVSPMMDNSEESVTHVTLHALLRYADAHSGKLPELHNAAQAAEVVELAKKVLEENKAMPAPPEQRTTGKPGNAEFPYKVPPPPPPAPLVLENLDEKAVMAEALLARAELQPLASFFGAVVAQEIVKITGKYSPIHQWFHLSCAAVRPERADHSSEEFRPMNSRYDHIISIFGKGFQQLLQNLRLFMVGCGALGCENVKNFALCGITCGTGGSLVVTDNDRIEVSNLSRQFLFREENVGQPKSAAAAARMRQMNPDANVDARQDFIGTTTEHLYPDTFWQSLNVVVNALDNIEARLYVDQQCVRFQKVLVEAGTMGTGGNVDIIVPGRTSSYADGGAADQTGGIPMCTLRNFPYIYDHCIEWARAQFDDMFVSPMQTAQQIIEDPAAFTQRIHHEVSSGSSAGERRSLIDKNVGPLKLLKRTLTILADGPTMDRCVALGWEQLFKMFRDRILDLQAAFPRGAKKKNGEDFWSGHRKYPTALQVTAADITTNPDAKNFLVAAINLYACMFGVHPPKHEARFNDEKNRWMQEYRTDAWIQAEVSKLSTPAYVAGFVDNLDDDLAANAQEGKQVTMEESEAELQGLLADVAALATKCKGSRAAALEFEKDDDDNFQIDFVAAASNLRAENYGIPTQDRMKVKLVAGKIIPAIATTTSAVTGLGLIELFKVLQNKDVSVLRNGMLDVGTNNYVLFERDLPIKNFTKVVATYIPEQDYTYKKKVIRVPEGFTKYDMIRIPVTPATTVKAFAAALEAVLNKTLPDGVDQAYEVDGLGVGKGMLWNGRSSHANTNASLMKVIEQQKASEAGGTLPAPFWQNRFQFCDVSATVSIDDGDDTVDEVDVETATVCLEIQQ

| Compound | Percent Effect [%] |
| --- | --- |
| COc1cccc(C2CC(=O)Nc3nc(N4CCOCC4)sc32)c1OC (centres undefined) | 42.1 |
| Cc1nccn1-c1cc(CNC(=O)C(C)(C)C)ccn1 | 11 |
| CNS(=O)(=O)c1ccc(C(=O)N2CCCC2c2ccccc2)o1 (centres undefined) | 13.2 |
| Cc1csc(N2CCN(C(=O)Cc3ccsc3)CC2)n1 | 21.6 |
| CN(Cc1cccc(F)c1)C(=O)CN1CCCC1CCc1ccccc1 (centres undefined) | -7.79 |
| CN(CC1(O)CCCCC1)C1CCCN(Cc2noc(C3CC3)n2)C1 (centres undefined) | 26.3 |
| Cc1cnnn1Cc1ncn2c1CN(Cc1cccs1)CCC2 | 2.7 |
| CC(C)C(=O)NCCNc1nccc(-c2cc(C(=O)O)ccn2)n1 | 19.2 |
| COCCN1CCC(CN(CC2CCCO2)C(=O)COC)CC1 (centres undefined) | 15.3 |
| CNC(=O)c1ccc(CN2CCC(N(C)Cc3noc(C)n3)C2)cc1 (centres undefined) | 18.2 |
| O=C([C@H]1CN(CCc2ccccc2)C[C@H]2OCC[C@@H]12)N1CCCO1 | 18.7 |
| O=C(Cc1ccsc1)N1C[C@@H]2CN(Cc3ccoc3)CCO[C@@H]2C1 | 0 |
| Cn1c(Cn2cccn2)nnc1C1CCN(Cc2cccnc2N)CC1 | 1.39 |
| Cc1cc(C)n(CC2CCCCN2CC(=O)Nc2cccnc2)n1 (centres undefined) | 13.3 |
| COCc1nc(C(=O)N2CCCCC2Cn2cccn2)cs1 (centres undefined) | -7.89 |
| Cn1nnc2c1CCN(CC1CC1)C2COCc1ccccc1 (centres undefined) | 16 |
| COCC(c1cccc(C(F)(F)F)c1)N(C)C(=O)c1ccncc1 (centres undefined) | 21.1 |
| Cc1ccc(C(=O)NC2CCN(Cc3noc(CC(C)C)n3)CC2)s1 | 2.6 |
| CCN(C(=O)CS(=O)(=O)Cc1cc(Cl)c2c(c1)OCCCO2)C1CC1 | 5.06 |

molecular target: AMP-activated protein kinase, AMPK (Homo sapiens) (UniProt P54646+O43741+P54619+Q9UGJ0+Q9Y478+Q13131+Q9UGI9); assay: AMP-dependent Kinase enzyme assay. An in vitro enzyme assay that detects ADP turnover that is directly proportional to AMPK activity. This uses naive AMPK that is activated during the assay with MK-8722; assay type: functional; set-up: scale not given: direction of the effect not stated beside the values; settings: 30 µM

| Compound | Percent Effect [%] |
| --- | --- |
| O=C(c1ccn[nH]1)N1CCCC(n2cncn2)C1 (centres undefined) | -2.36 |
| CN(c1ccncn1)C1CC2(CCN(C(=O)c3cccs3)C2)C1 (centres undefined) | 1.54 |
| CCC1(CO)CCCN(c2ncccc2C#N)C1 (centres undefined) | -0.35 |
| CCN(CC)C(=O)c1ccn(COc2cc(C)cc(C)c2)n1 | -7.15 |
| CCCS(=O)(=O)NCC1CCOc2ccccc2C1 (centres undefined) | 3.87 |
| Cc1ccc(C2CSCCN2C(=O)C2=CCCC2)o1 (centres undefined) | -2.27 |
| CC(C)c1nc(C(=O)N2CCOCC2CC(=O)c2ccco2)c[nH]1 (centres undefined) | 4.64 |
| Cc1nn(C)c(N2CCOCC2)c1CNC1CCc2ccccc2C1 (centres undefined) | -15 |
| CNc1nc(C(=O)N2CCCC(c3nccn3CC3CCC3)C2)cs1 (centres undefined) | -0.395 |
| Cc1cc(Nc2nc(C)cs2)nc(C2CCCCN2CCO)n1 (centres undefined) | -0.107 |
| N#Cc1cccc(CN2CC[C@@H]3[C@@H]2CC(=O)N3Cc2cccnc2)c1 | 12.4 |
| O=C(NCCNc1ncccn1)N1CCSCC1 | -7.4 |
| CN(C)CCn1c(=O)oc2ccc(NC(=O)C3CCCO3)cc21 (centres undefined) | -5.94 |
| CC(NC(=O)C1=NN(C)C(=O)CC1)c1ccc(Cl)cc1Cl (centres undefined) | 8.07 |
| CCn1c(=O)nc2n1C(=O)N(c1cccc(Cl)c1)C2 | -1.98 |
| O=C(c1ccc(Cl)o1)N1CCCN(Cc2cscn2)CC1 | -7.43 |
| CC(N(C)Cc1nc2c(cnn2C)c(=O)[nH]1)C(C)(C)C (centres undefined) | -4.12 |
| CCc1noc(C2CCCCN2C(=O)c2nnc3ccccc3n2)n1 (centres undefined) | -3.18 |
| Cc1cccc(N2CCN(C(=O)CN3CCN(CCO)CC3)CC2)c1 | 2.85 |
| O=C(CCc1ccc(=O)[nH]n1)N1CCCC(COc2ccc(F)cc2)C1 (centres undefined) | -1.82 |

| Compound | Percent Effect [%] |
| --- | --- |
| O=C(Cc1ccccn1)N1CCN(CC2CC2)c2ncccc2C1 | 3.91 |
| COc1cccc(C2CC(=O)Nc3nc(N4CCOCC4)sc32)c1OC (centres undefined) | 16 |
| Cc1nccn1-c1cc(CNC(=O)C(C)(C)C)ccn1 | 4.7 |
| CNS(=O)(=O)c1ccc(C(=O)N2CCCC2c2ccccc2)o1 (centres undefined) | 2.8 |
| Cc1csc(N2CCN(C(=O)Cc3ccsc3)CC2)n1 | -0.587 |
| CN(Cc1cccc(F)c1)C(=O)CN1CCCC1CCc1ccccc1 (centres undefined) | 2.67 |
| CN(CC1(O)CCCCC1)C1CCCN(Cc2noc(C3CC3)n2)C1 (centres undefined) | -8.18 |
| Cc1cnnn1Cc1ncn2c1CN(Cc1cccs1)CCC2 | -2.96 |
| CC(C)C(=O)NCCNc1nccc(-c2cc(C(=O)O)ccn2)n1 | -3.6 |
| COCCN1CCC(CN(CC2CCCO2)C(=O)COC)CC1 (centres undefined) | -11 |
| CNC(=O)c1ccc(CN2CCC(N(C)Cc3noc(C)n3)C2)cc1 (centres undefined) | -3.53 |
| O=C([C@H]1CN(CCc2ccccc2)C[C@H]2OCC[C@@H]12)N1CCCO1 | -7.7 |
| O=C(Cc1ccsc1)N1C[C@@H]2CN(Cc3ccoc3)CCO[C@@H]2C1 | 4.82 |
| Cn1c(Cn2cccn2)nnc1C1CCN(Cc2cccnc2N)CC1 | -1.91 |
| Cc1cc(C)n(CC2CCCCN2CC(=O)Nc2cccnc2)n1 (centres undefined) | -13.7 |
| COCc1nc(C(=O)N2CCCCC2Cn2cccn2)cs1 (centres undefined) | -1.7 |
| Cn1nnc2c1CCN(CC1CC1)C2COCc1ccccc1 (centres undefined) | -5.25 |
| COCC(c1cccc(C(F)(F)F)c1)N(C)C(=O)c1ccncc1 (centres undefined) | -0.328 |
| Cc1ccc(C(=O)NC2CCN(Cc3noc(CC(C)C)n3)CC2)s1 | 3.54 |
| CCN(C(=O)CS(=O)(=O)Cc1cc(Cl)c2c(c1)OCCCO2)C1CC1 | -1.41 |

molecular target: Sialic acid-binding Ig-like lectin 9 (Homo sapiens) (UniProt Q9Y336); assay: Hs-Siglec9 ALPHAscreen SOP 20170721; set-up: scale not given: direction of the effect not stated beside the values; settings: 10 µM
Sequence (Q9Y336 whole entry): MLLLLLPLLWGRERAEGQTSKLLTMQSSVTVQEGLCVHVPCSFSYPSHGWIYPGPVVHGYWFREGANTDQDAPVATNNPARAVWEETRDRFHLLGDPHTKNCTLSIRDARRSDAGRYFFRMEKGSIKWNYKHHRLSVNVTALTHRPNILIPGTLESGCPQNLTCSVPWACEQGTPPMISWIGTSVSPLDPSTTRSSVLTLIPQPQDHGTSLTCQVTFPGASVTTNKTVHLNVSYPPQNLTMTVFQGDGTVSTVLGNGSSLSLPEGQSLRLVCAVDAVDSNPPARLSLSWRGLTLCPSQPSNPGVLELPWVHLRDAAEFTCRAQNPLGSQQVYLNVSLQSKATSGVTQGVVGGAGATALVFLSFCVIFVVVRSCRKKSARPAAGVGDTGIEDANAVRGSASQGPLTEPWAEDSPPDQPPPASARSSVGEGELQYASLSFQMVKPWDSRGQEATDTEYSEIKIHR

| Compound | Percent Effect [%] |
| --- | --- |
| O=C(c1ccn[nH]1)N1CCCC(n2cncn2)C1 (centres undefined) | 4.37 |
| CN(c1ccncn1)C1CC2(CCN(C(=O)c3cccs3)C2)C1 (centres undefined) | 8.09 |
| CCC1(CO)CCCN(c2ncccc2C#N)C1 (centres undefined) | 5.12 |
| CCN(CC)C(=O)c1ccn(COc2cc(C)cc(C)c2)n1 | 1.4 |
| CCCS(=O)(=O)NCC1CCOc2ccccc2C1 (centres undefined) | 5.88 |
| Cc1ccc(C2CSCCN2C(=O)C2=CCCC2)o1 (centres undefined) | 26.9 |
| CC(C)c1nc(C(=O)N2CCOCC2CC(=O)c2ccco2)c[nH]1 (centres undefined) | 2.67 |
| Cc1nn(C)c(N2CCOCC2)c1CNC1CCc2ccccc2C1 (centres undefined) | 9.25 |
| CNc1nc(C(=O)N2CCCC(c3nccn3CC3CCC3)C2)cs1 (centres undefined) | -0.171 |
| Cc1cc(Nc2nc(C)cs2)nc(C2CCCCN2CCO)n1 (centres undefined) | -8.52 |
| N#Cc1cccc(CN2CC[C@@H]3[C@@H]2CC(=O)N3Cc2cccnc2)c1 | 1.95 |
| O=C(NCCNc1ncccn1)N1CCSCC1 | 9.38 |
| CN(C)CCn1c(=O)oc2ccc(NC(=O)C3CCCO3)cc21 (centres undefined) | 4.64 |
| CC(NC(=O)C1=NN(C)C(=O)CC1)c1ccc(Cl)cc1Cl (centres undefined) | 9.9 |
| CCn1c(=O)nc2n1C(=O)N(c1cccc(Cl)c1)C2 | -4.32 |
| O=C(c1ccc(Cl)o1)N1CCCN(Cc2cscn2)CC1 | -4.3 |
| CC(N(C)Cc1nc2c(cnn2C)c(=O)[nH]1)C(C)(C)C (centres undefined) | 2.57 |
| CCc1noc(C2CCCCN2C(=O)c2nnc3ccccc3n2)n1 (centres undefined) | -0.0891 |
| Cc1cccc(N2CCN(C(=O)CN3CCN(CCO)CC3)CC2)c1 | 6.75 |
| O=C(CCc1ccc(=O)[nH]n1)N1CCCC(COc2ccc(F)cc2)C1 (centres undefined) | -3.84 |

| Compound | Percent Effect [%] |
| --- | --- |
| O=C(Cc1ccccn1)N1CCN(CC2CC2)c2ncccc2C1 | 0.314 |
| COc1cccc(C2CC(=O)Nc3nc(N4CCOCC4)sc32)c1OC (centres undefined) | 0.0251 |
| Cc1nccn1-c1cc(CNC(=O)C(C)(C)C)ccn1 | 6.88 |
| CNS(=O)(=O)c1ccc(C(=O)N2CCCC2c2ccccc2)o1 (centres undefined) | 2.47 |
| Cc1csc(N2CCN(C(=O)Cc3ccsc3)CC2)n1 | 9.11 |
| CN(Cc1cccc(F)c1)C(=O)CN1CCCC1CCc1ccccc1 (centres undefined) | 4.42 |
| CN(CC1(O)CCCCC1)C1CCCN(Cc2noc(C3CC3)n2)C1 (centres undefined) | -11.1 |
| Cc1cnnn1Cc1ncn2c1CN(Cc1cccs1)CCC2 | -6.54 |
| CC(C)C(=O)NCCNc1nccc(-c2cc(C(=O)O)ccn2)n1 | 15 |
| COCCN1CCC(CN(CC2CCCO2)C(=O)COC)CC1 (centres undefined) | 28.6 |
| CNC(=O)c1ccc(CN2CCC(N(C)Cc3noc(C)n3)C2)cc1 (centres undefined) | -3.54 |
| O=C([C@H]1CN(CCc2ccccc2)C[C@H]2OCC[C@@H]12)N1CCCO1 | -0.861 |
| O=C(Cc1ccsc1)N1C[C@@H]2CN(Cc3ccoc3)CCO[C@@H]2C1 | 8.18 |
| Cn1c(Cn2cccn2)nnc1C1CCN(Cc2cccnc2N)CC1 | -4.65 |
| Cc1cc(C)n(CC2CCCCN2CC(=O)Nc2cccnc2)n1 (centres undefined) | 36.3 |
| COCc1nc(C(=O)N2CCCCC2Cn2cccn2)cs1 (centres undefined) | -2.08 |
| Cn1nnc2c1CCN(CC1CC1)C2COCc1ccccc1 (centres undefined) | -5.75 |
| COCC(c1cccc(C(F)(F)F)c1)N(C)C(=O)c1ccncc1 (centres undefined) | -2.24 |
| Cc1ccc(C(=O)NC2CCN(Cc3noc(CC(C)C)n3)CC2)s1 | 0.891 |
| CCN(C(=O)CS(=O)(=O)Cc1cc(Cl)c2c(c1)OCCCO2)C1CC1 | -13.2 |
